# Bioassay records as filed in PubChem BioAssay.
# Cycloheximide cs = counter-screen hit for Shiga toxin inhibitors, cycloheximide; max response, %; AID 2314; cell reporter, cycloheximide protein synthesis inhibition counterscreen; 12% of 300,000 active; in the data active = max response mostly above about 13%, no sharp cut-off; inactive = mostly below about 14%; note: read at 38.3 µM for the half of the compounds with a filed dose; 0% is about no effect
# Shiga inhibitor = Shiga toxin inhibition | Vero cells, Shiga toxin protein synthesis inhibition reporter | inhibition, % at 38.7 µM | 9.2% of 290,000 active; in the data active = inhibition mostly above about 28%, no sharp cut-off; inactive = mostly below about 43%; note: 0% is about no effect
# RE007 growth inh = less growth of the S. pombe RE007 Vpr strain. Potency, µM (highest dose often 92.2 µM), inactives show top-dose activity change, negative = less growth, usual class: inhibitors. 0.21% of 360,000 active. S. pombe RE007 Vpr strain, BacTiter-Glo ATP luminescence, 24 h; active = well fitted falling curve with a large enough effect; inconclusive = small, poorly fitted or top-dose-only effect; inactive = no such curve, though single readings can be large or run the other way; note: potency is the fitted concentration of half-maximal effect; % is set by controls: 0 for no effect and ±100 for the full control effect; nearly all actives have a fitted effect of over 50% in size
#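 Fission yeast RE007 carrying one integrated HIV-1 vpr copy, seeded at OD 0.01 in PMG+AL medium with 23 nL pinned compound. Grown 24 h at 30 degrees; viability read by BacTiter-Glo luminescence after 5 min.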
# LmPK inhibitor = inhibitors of Leishmania mexicana pyruvate kinase | Q27686 | purified LmPK, Kinase-Glo ATP luminescence, 1 h | Potency, µM (series often up to 57.5 µM), for inactives: at the highest dose activity change, negative = inhibition, hits mostly inhibitors | 0.37% of 290,000 active | AID 1721; note: potency is the fitted concentration of half-maximal effect; % is set by controls: 0 for no effect and ±100 for the full control effect
#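 Purified LmPK (0.1 nM) with 0.5 mM PEP and 0.1 mM ADP in imidazole buffer pH 7.2 with MgCl2/KCl, 1 h at room temperature. ATP formed was read by luciferase luminescence and normalized to no-enzyme and uninhibited controls.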
# Tb PYK inh = T. brucei pyruvate kinase inhibition; AID 624173; 0.12% of 410,000 active; TbPYK enzyme, Kinase-Glo Plus ATP luminescence, 45 min; Potency, µM (top dose mostly 76.8 µM), for the others: at the highest dose activity, negative = inhibition, usual class: inhibitors; Q57TT1; note: potency is the fitted concentration of half-maximal effect; % is set by controls: 0 for no effect and ±100 for the full control effect; nearly all actives have a fitted effect of over 50% in size
#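 TbPYK + substrate in 50 mM TEA pH 7.2, 100 mM KCl, 10 mM MgCl2, 0.05% BSA, 0.01% Tween-20; cpd pinned; ADP 130 uM final; 45 min RT; Kinase-Glo Plus 10 min; luminescence endpoint.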
# FBPA Giardia inh = inhibitors of Giardia lamblia fructose-1,6-bisphosphate aldolase | Potency, µM (top dose mostly 59.6 µM), without a hit: top-dose activity, negative = inhibition, hits mostly inhibitors | purified Giardia FBPA | A8B2U2 | 0.71% of 290,000 active; note: potency is the fitted concentration of half-maximal effect; % is set by controls: 0 for no effect and ±100 for the full control effect; nearly all actives have a fitted effect of over 55% in size
# Target sequence (A8B2U2 whole entry, looked up): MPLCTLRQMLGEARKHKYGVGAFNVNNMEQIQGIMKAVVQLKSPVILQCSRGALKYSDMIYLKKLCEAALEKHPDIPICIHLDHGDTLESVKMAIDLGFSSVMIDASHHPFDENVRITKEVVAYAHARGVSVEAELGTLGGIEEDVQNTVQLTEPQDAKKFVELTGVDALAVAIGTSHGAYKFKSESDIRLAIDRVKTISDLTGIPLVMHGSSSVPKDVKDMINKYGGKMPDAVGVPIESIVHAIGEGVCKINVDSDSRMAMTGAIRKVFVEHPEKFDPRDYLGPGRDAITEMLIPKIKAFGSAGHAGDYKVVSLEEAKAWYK
#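 40 nM FBPA preincubated 10 min at RT with compound (up to 57.5 uM final), then substrate plus GAPDH/TPI/NAD/arsenate coupling and diaphorase/resazurin added. Fluorescence read after 20 min at RT, 525/598 nm.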
# * = called active by the depositor; ? = inconclusive; . = not tested or not shown; [ ] = dose if it differs, or a comment. This is one part of a sample in which hits are shown more often than they occur. Unless noted, calls come from the whole dose curve; as a rule, active = well fitted curve in the direction sought with a large enough effect; inconclusive = small, poorly fitted or top-dose-only effect, or another doubt; inactive = no such curve, though single readings can be large; an effect the other way counts as inactive or inconclusive.
SMILES,Cycloheximide cs,Shiga inhibitor,RE007 growth inh,LmPK inhibitor,Tb PYK inh,FBPA Giardia inh
CN(CC(=O)Nc1ccccc1Cl)C1CCCCC1,7.0,14.7,-20.5%,0.3%,-4.6%,3.9%
O=c1cc(-c2ccccc2)nc2cc(-c3ccc(Br)cc3)[nH]n12,8.8,12.2,3.5%,0.5%,1.1%,-15.0%
Cc1ccc(C(=O)NC(=C(Cl)Cl)S(=O)(=O)c2ccc(C)cc2)cc1,13.4,23.6,6.9%,1.1%,-8.4%,0.1%
CS(=O)(=O)c1ccc2nc(NC(=O)c3ccc(Cl)cc3)sc2c1,15.6*,16.7,8.1%,1.5%,-0.2%,-13.2%
C=CCN1C(=O)N/C(=C/c2ccc(N3CCOCC3)o2)C1=O,-7.0,-20.3,.,-0.2%,.,?
COc1cccc(NC(=O)CN2CCCCCC2)c1,23.1*,.,7.0%,-2.7%,-0.5%,?
Cc1[nH]n(-c2ccc([N+](=O)[O-])cc2)c(=O)c1C=NCCN1CCN(C(=O)c2cccc(F)c2)CC1,0.1,-13.1,8.91µM*,?,-6.8%,4.6%
COc1ccc(/C=N/Nc2ccc(C(=O)O)cc2)cc1OC,27.4*,43.1,19.4%,-27.1%,-0.7%,0.7%
O=C(CSc1cccc[n+]1[O-])Nc1ccc(N2CCOCC2)cc1,7.3,38.0,.,-2.2%,.,-19.4%
COc1ccc(NC(=O)C/C(C)=N/NC(=O)c2ccccn2)c(OC)c1,37.5*,87.9*,-2.8%,-6.8%,4.2%,18.8%
COCCn1c(C)cc(C2=NNC(=Nc3ccccc3)SC2)c1C,23.4*,34.3,14.8%,-26.5%,?,-8.8%
CCCN(C(=O)COC(=O)c1nc2nc(C)cc(C)n2n1)C1CCS(=O)(=O)C1 (stereo not given),.,.,3.3%,.,-4.2%,.
COc1ccc2nc(N/C(N)=N/C(=S)Nc3cccc(C)c3)nc(C)c2c1,-1.6,7.2,4.9%,-0.2%,2.4%,9.6%
NC(=O)Nc1cc(-c2cccc(F)c2)sc1C(=O)N[C@H]1CCCNC1,.,.,.,.,-0.1%,.
C/C(=N\NC(=O)c1cccc(N/N=C(\C)c2ccc([N+](=O)[O-])cc2)c1)c1ccc([N+](=O)[O-])cc1,16.8*,39.4*,7.3%,1.6%,4.0%,0.9%
COc1ccccc1N1CCN(/N=C\c2ccc(C)o2)CC1,45.4,99.6*,?,-2.5%,5.1%,-7.4%
COc1ccc(C2CC(c3c(-c4ccccc4)c4cc(Cl)ccc4[nH]c3=O)=NN2S(C)(=O)=O)cc1 (stereo not given),-4.2,-19.7,-9.6%,2.1%,3.1%,3.2%
O=C(NCC(O)c1ccccc1)Nc1cccs1 (stereo not given),23.7*,69.9,-9.4%,2.0%,0.8%,6.5%
COc1ccc(NC(=O)C/C(C)=N/NC(=O)c2cnccn2)c(OC)c1,36.9*,33.8,2.8%,-1.9%,1.1%,-8.6%
Cc1oc2ccccc2c1-c1cn2c(n1)SCC2,10.6*,24.3,8.4%,-1.7%,-4.7%,-0.4%
Cc1cc(NC(=O)c2cccc(S(=O)(=O)N3CCCCC3)c2)no1,9.3*,10.7,0.3%,-3.1%,-12.4%,.
C=CCN(CC=C)CCOc1ccc2ccccc2c1,20.5*,37.3,-10.6%,1.2%,15.4%,?
CC1CCc2c(sc3nnn(CC(=O)Nc4cccc(C(F)(F)F)c4)c(=O)c23)C1 (stereo not given),.,.,.,.,-2.2%,.
Cc1ccc(OCCOCCn2ccnc2)c(Br)c1,30.7*,74.6,9.2%,-1.6%,-7.1%,-29.2%
CC(C)(C)c1cc(NC(=O)c2cccnc2)no1,30.7*,79.3,12.5%,-26.1%,-3.7%,16.2%
CCOc1ccccc1NC(=O)Cn1c(=O)n(CCCC(=O)NCCOC)c(=O)c2cc(OC)c(OC)cc21,.,.,.,.,2.3%,.
Cn1c(CCNC(=O)c2ccco2)nc2cc(NC(=O)c3ccco3)ccc21,22.5*,48.6*,11.3%,-3.4%,-3.3%,-0.3%
O=C(/C=C/c1ccc(-c2ccccc2)cc1)NCc1cccnc1,28.0*,.,10.5%,1.1%,-3.7%,-0.6%
Cc1csc(NC(=O)CSc2nccn2C)n1,28.6*,30.2,3.3%,0.1%,0.4%,?
O=C(COC(=O)c1ccccc1NC(=O)c1ccco1)NC1CC1,6.1,-3.0,2.9%,1.8%,1.2%,-0.4%
